These results are taken from PubChem BioAssay.

The structures appear in SMILES notation. Values without a mark were called inactive.

Sequence of Homeobox protein Hox-A13 (Mus musculus) (Q62424 whole entry, looked up): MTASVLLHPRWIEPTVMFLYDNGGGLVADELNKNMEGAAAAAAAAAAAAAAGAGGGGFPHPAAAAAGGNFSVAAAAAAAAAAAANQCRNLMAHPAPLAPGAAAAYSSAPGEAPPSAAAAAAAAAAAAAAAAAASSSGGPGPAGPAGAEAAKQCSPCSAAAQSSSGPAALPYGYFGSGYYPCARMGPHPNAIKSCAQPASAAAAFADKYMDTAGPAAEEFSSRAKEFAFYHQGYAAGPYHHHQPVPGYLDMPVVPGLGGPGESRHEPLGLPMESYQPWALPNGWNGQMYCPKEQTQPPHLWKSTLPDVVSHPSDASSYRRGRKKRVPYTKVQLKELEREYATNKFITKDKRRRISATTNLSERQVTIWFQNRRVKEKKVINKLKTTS

This assay concerns the target Homeobox protein Hox-A13 (Mus musculus) (UniProt Q62424). Description: disruptors of Hoxa13 oligonucleotide interaction – biochemical, fluorescence polarization, labeled oligonucleotide, primary screen (AID 1185). To be noted: Hoxa13:DNA binding, 15 min, higher = more signal, called active from +8 up or from −8 down.
`O=C1C=C[C@@H](O)[C@@H]2[C@@H]3C(=O)N(c4ccc(F)cc4F)C(=O)[C@@H]3CC[C@@H]12`: the z-score is 0.159.
On to `COc1cccc([C@H]2Oc3ccc(OC)cc3C(=NOC[C@@H](O)[C@H]3O[C@@H]4OC(C)(C)O[C@@H]4[C@H]3O)[C@@H]2O)c1`, for which the z-score is -3.04.
For `COCCNC(=O)OCC1CCCC2(CC(OC(=O)NCc3ccc4c(c3)OCO4)CC(CCC(=O)N[C@@H](C)C(=O)OC)O2)O1` (stereo partly specified) the value was -6.4; for `CCOC(=O)[C@H](CC(C)C)NC(=O)CCC1CC(OC(=O)NCc2cccc3ccccc23)CC2(CCCC(COC(=O)NCC3CCCCC3)O2)O1` (stereo partly specified), -4.22.
In the case of `CON=C1[C@H]2CCn3c(=O)n(-c4ccccc4)c(=O)n3[C@H]2[C@H](O)[C@@H]2O[C@H]12`, the z-score is -0.465.
Regarding `Cc1cc2c(nc1C)CCCN2CC(O)CN1CCCc2nc(C)c(C)cc21`, the z-score is -3.33.
For `CCc1cc2c(nc1CC)CCN(CCC(C)=NOC[C@H]1O[C@H](c3ccccc3)C=C[C@@H]1Oc1ccc(OC)cc1)C2` the value was -3.13; for `CO[C@H]1COC(=O)CC=C[C@H](C)[C@@H](OC)COC(=O)[C@@H](C)COC(=O)CC=C[C@@H]1C`, -1.42; for `CO[C@H]1COC(=O)[C@@H](C)COC(=O)[C@H](COCc2ccccc2)NC(=O)CC=C[C@H]1C`, -1.96.
As for `Cc1ccc(S(=O)(=O)N[C@H]2COC(=O)CC=C[C@H](C)[C@@H](NS(=O)(=O)c3ccc(C)cc3)COC(=O)CC=C[C@@H]2C)cc1`, the z-score was -0.449.
The result for `CCOC(=O)[C@H](CC(C)C)NC(=O)CCC1CC(OC(=O)NCc2cccc3ccccc23)CC2(CCCC(COC(=O)NCc3ccncc3)O2)O1` (stereo partly specified) reads -6.29; that for `CCN1C(=O)[C@H]2[C@H]3[C@H](O)[C@H](O)CC(=NO[C@@H](C)c4cn([C@H](CO)Cc5ccccc5)nn4)[C@@H]3CC[C@H]2C1=O`, -2.02.
The result for `CC(C)CON=C1C[C@@H](O)[C@@H](O)[C@@H]2[C@@H]3C(=O)N(c4cccc(Oc5ccccc5)c4)C(=O)[C@@H]3CC[C@@H]12` reads -0.0907; that for `CCC=CCCC(OC(=O)c1ccc(Br)cc1)C1=CCCCC1=O` (stereo unspecified), -3.22; that for `Cc1cc2c(nc1C)CCCCN2CC(C)ON=C1[C@H]2CCn3c(=O)n(-c4ccccc4)c(=O)n3[C@H]2[C@H](O)[C@@H]2O[C@H]12` (stereo partly specified), -4.23.
In the case of `COc1ccc(COC(=O)NN=C2C[C@@H](O)[C@@H](O)[C@@H]3[C@@H]4C(=O)N(c5cccc(Oc6ccccc6)c5)C(=O)[C@@H]4CC[C@@H]23)cc1`, the z-score is -4.69.
For `CC(C)CON=C1C[C@@H](O)[C@@H](O)[C@@H]2[C@@H]3C(=O)N(Cc4ccc5c(c4)OCO5)C(=O)[C@@H]3CC[C@H]12` the value was -3.41.
Take `CCOC(=O)[C@H](CC(C)C)NC(=O)CCC1CC(OC(=O)NCc2ccc3c(c2)OCO3)CC2(CCCC(COC(=O)NCC(c3ccccc3)c3ccccc3)O2)O1` (stereo partly specified): the z-score was -6.66.
On to `COC(=O)[C@H](C)NC(=O)CCC1CC(OC(=O)NCc2ccc3c(c2)OCO3)CC2(CCCC(COC(=O)NCC3CCCCC3)O2)O1` (stereo partly specified), for which the z-score was -4.19.
For `CCOC(=O)[C@H](CC(C)C)NC(=O)CCC1CC(OC(=O)NCc2cccc3ccccc23)CC2(CCCC(COC(=O)NCCCN3CCCC3=O)O2)O1` (stereo partly specified) the value was -4.61; for `O=C1[C@H]2[C@H]3[C@H](O)[C@H](O)CC(=NOC[C@@H](O)COCc4ccco4)[C@@H]3CC[C@H]2C(=O)N1C[C@@H]1CCCO1`, 0.515.
For `C[C@@H](c1ccccc1)N1C(=O)[C@H]2[C@H]3[C@H](O)[C@H](O)CC(=NO[C@@H]4O[C@H](CO)[C@@H](O)[C@H](O)[C@H]4O)[C@H]3CC[C@H]2C1=O` the value was -0.285; for `COC(=O)CC=C[C@@H](C)[C@@H](C=NO[C@H](C)c1cn([C@@H]2COC[C@H]2O)nn1)NS(=O)(=O)c1ccc(C)cc1`, -1.63.
On to `COC(=O)NCC=Cc1nc(CCCO)co1`, for which the z-score was -2.8.
Regarding `CON=C(C)CCC(=O)OC[C@H]1O[C@H](c2ccccc2)C=C[C@@H]1Oc1ccc(OC)cc1`, the z-score was -4.5.
On to `CC(C)=CCCC(C)=CCON=C1C[C@@H](O)[C@@H](O)[C@@H]2[C@@H]3C(=O)N(c4ccc(F)cc4F)C(=O)[C@@H]3CC[C@H]12`, for which the z-score is -2.5.
